According to ChEMBL document CHEMBL2218924, “A broad activity screen in support of a chemogenomic map for kinase signalling research and drug discovery” (Biochem J, 2013):

Columns and labels:
[1] = target: Death-associated protein kinase 1 (Homo sapiens) (UniProt P53355); conditions: at 10 µM
[2] = target: Death-associated protein kinase 2 (Homo sapiens) (UniProt Q9UIK4); conditions: at 1 µM
[3] = target: T1, Serine/threonine-protein kinase DCLK2 (Homo sapiens) (UniProt Q8N568); conditions: at 1 µM
T1 sequence (whole entry): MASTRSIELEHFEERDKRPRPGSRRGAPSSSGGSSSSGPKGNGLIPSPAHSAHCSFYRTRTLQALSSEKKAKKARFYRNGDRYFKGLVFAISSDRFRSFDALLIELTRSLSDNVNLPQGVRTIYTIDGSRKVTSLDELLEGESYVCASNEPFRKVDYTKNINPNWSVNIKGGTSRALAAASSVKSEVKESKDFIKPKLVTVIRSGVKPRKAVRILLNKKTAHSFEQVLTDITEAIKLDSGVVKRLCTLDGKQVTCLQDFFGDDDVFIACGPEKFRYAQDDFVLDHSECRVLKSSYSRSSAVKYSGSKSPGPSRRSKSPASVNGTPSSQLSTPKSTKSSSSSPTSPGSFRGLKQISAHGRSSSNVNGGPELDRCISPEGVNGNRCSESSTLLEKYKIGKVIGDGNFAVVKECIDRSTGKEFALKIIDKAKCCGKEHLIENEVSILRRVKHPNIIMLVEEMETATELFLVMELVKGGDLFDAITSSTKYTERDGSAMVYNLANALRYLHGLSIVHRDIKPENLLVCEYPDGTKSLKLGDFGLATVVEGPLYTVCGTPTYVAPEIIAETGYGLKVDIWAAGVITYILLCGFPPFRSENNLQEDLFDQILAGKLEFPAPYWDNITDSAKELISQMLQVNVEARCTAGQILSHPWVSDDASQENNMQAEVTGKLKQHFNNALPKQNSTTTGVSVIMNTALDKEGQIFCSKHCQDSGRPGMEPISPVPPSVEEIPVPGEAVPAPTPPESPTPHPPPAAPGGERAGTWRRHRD

[4] = target: T1, Serine/threonine-protein kinase DCLK2 (Homo sapiens); conditions: at 10 µM
[5] = target: T2, Discoidin domain-containing receptor 2 (Homo sapiens) (UniProt Q16832); conditions: at 1 µM
T2 sequence (whole entry): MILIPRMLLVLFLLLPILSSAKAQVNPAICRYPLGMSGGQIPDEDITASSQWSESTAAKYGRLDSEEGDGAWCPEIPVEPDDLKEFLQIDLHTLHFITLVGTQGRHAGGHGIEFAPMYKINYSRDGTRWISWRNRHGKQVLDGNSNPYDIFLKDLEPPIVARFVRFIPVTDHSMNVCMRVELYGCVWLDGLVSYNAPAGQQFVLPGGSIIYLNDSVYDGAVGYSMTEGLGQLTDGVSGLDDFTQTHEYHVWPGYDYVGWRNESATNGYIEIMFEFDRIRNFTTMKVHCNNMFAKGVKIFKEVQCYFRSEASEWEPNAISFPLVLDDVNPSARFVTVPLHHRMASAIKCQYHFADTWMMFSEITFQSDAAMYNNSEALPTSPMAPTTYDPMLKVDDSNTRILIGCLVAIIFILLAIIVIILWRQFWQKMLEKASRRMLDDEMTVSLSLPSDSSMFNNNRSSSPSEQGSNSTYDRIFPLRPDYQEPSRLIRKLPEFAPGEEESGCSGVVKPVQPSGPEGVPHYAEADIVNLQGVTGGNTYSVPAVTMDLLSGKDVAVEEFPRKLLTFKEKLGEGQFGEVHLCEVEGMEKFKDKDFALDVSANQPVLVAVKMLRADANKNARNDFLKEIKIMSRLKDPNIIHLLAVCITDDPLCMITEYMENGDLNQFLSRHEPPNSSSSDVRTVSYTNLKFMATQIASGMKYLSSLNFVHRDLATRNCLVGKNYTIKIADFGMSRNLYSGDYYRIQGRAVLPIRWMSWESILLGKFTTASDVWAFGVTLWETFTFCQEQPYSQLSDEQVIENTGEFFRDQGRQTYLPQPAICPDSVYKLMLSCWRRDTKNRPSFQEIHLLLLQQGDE

[6] = target: T2, Discoidin domain-containing receptor 2 (Homo sapiens); conditions: at 10 µM
[7] = target: T3, Myotonin-protein kinase (Homo sapiens) (UniProt Q09013); conditions: at 1 µM
T3 sequence (whole entry): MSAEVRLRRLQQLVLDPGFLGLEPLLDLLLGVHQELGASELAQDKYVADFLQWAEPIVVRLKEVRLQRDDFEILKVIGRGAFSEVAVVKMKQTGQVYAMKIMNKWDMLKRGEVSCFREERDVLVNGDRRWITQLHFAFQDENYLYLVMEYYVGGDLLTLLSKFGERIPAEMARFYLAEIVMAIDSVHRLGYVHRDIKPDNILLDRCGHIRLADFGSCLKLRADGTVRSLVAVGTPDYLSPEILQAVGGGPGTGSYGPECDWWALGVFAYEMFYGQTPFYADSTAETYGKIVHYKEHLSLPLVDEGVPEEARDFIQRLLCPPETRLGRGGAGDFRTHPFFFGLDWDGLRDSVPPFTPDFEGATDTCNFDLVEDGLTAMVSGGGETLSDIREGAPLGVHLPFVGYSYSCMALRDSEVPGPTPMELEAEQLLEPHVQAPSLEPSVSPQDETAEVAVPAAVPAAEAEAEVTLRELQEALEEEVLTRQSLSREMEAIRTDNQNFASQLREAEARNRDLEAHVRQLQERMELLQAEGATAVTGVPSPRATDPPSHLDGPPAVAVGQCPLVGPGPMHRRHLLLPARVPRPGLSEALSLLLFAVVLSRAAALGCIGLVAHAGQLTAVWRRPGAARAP

[8] = target: T3, Myotonin-protein kinase (Homo sapiens); conditions: at 10 µM
[9] = target: T4, Dual specificity tyrosine-phosphorylation-regulated kinase 2 (Homo sapiens) (UniProt Q92630); conditions: at 1 µM
T4 sequence (whole entry): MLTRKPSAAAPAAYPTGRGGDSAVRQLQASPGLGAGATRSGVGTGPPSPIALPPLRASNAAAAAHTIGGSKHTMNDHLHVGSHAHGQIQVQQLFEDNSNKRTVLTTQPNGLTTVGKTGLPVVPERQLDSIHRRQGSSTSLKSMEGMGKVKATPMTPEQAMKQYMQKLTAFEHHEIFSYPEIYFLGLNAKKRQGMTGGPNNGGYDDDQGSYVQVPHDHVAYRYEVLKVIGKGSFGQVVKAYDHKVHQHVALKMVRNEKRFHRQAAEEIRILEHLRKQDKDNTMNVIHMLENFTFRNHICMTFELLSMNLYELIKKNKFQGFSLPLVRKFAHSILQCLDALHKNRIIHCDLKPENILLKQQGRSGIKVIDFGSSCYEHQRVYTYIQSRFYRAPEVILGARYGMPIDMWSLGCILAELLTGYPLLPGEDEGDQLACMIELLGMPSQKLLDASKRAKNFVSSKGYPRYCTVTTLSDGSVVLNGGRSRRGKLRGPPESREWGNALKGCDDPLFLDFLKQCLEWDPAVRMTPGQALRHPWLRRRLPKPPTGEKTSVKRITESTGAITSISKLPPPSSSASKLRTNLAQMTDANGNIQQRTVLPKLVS

[10] = target: T4, Dual specificity tyrosine-phosphorylation-regulated kinase 2 (Homo sapiens); conditions: at 10 µM
[11] = target: T5, Ephrin type-A receptor 1 (Homo sapiens) (UniProt P21709); conditions: at 1 µM
T5 sequence (whole entry): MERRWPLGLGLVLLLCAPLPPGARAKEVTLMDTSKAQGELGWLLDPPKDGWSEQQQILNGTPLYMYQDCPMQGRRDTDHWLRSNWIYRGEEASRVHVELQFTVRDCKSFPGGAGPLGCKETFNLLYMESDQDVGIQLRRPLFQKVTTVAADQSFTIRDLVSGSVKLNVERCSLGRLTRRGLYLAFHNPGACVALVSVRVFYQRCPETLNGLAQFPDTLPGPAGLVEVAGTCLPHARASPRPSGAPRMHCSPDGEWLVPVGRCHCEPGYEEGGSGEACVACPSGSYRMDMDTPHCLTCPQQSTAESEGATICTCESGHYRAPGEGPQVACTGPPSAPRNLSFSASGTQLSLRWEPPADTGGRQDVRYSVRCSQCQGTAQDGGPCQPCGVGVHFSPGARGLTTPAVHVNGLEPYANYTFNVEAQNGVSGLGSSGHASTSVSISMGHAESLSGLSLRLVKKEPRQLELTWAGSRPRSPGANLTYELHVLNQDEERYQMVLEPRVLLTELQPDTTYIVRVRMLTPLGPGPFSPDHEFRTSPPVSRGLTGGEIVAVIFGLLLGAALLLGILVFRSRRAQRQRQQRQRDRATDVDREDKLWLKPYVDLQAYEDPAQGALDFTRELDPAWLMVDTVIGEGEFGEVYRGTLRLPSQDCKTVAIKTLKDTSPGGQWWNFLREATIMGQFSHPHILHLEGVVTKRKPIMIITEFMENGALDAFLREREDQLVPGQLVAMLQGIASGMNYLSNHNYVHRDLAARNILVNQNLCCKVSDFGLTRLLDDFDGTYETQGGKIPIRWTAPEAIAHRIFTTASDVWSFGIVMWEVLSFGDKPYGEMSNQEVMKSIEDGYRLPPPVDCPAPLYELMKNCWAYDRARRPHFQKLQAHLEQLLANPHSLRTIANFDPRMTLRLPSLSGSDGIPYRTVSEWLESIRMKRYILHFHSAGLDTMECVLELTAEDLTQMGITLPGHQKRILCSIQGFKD

[12] = target: T5, Ephrin type-A receptor 1 (Homo sapiens); conditions: at 10 µM
[13] = target: Ephrin type-A receptor 2 (Homo sapiens) (UniProt P29317); conditions: at 1 µM
[14] = target: T6, Ephrin type-A receptor 3 (Homo sapiens) (UniProt P29320); conditions: at 1 µM
T6 sequence (whole entry): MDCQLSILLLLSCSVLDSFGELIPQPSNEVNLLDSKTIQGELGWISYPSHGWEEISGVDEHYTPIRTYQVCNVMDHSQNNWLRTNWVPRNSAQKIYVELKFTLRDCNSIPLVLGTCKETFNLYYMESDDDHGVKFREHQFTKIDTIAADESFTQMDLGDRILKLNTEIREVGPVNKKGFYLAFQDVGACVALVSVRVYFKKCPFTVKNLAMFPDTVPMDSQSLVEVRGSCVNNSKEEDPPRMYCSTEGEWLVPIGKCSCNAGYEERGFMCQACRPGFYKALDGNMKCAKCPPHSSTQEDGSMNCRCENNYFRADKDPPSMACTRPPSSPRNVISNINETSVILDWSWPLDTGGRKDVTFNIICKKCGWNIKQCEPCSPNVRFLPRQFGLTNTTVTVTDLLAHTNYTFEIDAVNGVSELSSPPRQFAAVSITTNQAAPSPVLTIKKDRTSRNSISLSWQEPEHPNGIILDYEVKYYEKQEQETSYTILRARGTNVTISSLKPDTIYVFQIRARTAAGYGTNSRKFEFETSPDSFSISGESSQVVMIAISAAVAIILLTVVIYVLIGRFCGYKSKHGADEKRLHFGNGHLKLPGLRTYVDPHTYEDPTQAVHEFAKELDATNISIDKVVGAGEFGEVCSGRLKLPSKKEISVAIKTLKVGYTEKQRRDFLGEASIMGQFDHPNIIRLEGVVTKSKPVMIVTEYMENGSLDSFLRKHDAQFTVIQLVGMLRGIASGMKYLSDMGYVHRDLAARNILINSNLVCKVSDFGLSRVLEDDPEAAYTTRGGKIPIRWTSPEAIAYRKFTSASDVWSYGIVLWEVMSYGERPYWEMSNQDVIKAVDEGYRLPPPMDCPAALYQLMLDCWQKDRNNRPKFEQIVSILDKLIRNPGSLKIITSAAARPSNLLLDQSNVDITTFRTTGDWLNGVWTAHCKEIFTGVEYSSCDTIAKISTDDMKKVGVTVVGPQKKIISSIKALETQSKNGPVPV

[15] = target: Death-associated protein kinase 2 (Homo sapiens) (UniProt Q9UIK4); conditions: at 10 µM
[16] = target: T7, Serine/threonine-protein kinase 17A (Homo sapiens) (UniProt Q9UEE5); conditions: at 1 µM
T7 sequence (whole entry): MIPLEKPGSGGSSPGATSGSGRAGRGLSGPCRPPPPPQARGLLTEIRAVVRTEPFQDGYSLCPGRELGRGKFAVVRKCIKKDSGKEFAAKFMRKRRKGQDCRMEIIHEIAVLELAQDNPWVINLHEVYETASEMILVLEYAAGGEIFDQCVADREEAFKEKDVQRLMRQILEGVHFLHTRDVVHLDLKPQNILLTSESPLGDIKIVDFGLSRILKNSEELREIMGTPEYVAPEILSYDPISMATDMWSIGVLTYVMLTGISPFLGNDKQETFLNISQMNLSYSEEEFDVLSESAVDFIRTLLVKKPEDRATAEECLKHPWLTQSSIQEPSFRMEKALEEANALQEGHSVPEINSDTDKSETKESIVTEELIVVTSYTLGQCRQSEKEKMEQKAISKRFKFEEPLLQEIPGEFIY

[17] = target: T7, Serine/threonine-protein kinase 17A (Homo sapiens); conditions: at 10 µM
[18] = target: Ephrin type-A receptor 2 (Homo sapiens) (UniProt P29317); conditions: at 10 µM

Death-associated protein kinase 2 (Homo sapiens), sequence (Q9UIK4 whole entry, looked up): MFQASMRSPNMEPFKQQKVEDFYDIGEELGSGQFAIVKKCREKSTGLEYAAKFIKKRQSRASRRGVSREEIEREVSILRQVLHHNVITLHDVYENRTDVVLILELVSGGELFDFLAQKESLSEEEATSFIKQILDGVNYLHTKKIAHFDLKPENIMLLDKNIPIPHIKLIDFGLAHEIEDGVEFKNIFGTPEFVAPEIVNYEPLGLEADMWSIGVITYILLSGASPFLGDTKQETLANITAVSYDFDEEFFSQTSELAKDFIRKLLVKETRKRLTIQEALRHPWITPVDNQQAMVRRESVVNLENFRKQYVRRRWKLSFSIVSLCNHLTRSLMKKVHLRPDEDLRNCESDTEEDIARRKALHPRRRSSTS
Ephrin type-A receptor 2 (Homo sapiens), sequence (P29317 whole entry): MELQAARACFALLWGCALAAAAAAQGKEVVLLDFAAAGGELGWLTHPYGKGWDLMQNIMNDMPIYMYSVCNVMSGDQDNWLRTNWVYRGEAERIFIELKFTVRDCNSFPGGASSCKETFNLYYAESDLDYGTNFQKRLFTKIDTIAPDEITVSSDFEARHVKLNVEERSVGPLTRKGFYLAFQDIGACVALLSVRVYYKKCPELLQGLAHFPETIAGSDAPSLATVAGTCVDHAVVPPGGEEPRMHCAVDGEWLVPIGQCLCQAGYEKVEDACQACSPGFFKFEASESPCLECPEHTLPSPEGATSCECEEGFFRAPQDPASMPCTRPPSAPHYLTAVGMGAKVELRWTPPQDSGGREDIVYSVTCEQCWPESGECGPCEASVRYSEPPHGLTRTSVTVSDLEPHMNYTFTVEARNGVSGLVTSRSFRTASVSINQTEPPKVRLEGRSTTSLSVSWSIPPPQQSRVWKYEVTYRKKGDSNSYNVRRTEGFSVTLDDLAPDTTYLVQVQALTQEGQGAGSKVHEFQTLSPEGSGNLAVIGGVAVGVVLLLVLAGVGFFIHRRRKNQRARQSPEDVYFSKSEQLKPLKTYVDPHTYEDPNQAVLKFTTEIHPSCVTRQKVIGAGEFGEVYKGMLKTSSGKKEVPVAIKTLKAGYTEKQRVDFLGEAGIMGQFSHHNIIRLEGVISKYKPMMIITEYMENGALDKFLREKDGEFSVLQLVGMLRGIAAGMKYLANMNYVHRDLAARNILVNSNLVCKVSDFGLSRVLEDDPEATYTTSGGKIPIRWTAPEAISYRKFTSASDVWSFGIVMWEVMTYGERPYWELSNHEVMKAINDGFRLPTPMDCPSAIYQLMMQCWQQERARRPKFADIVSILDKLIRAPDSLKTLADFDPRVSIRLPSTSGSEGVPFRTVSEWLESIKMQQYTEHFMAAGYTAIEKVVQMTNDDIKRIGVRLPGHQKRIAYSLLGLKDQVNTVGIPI
Death-associated protein kinase 1 (Homo sapiens), sequence (P53355 whole entry, looked up): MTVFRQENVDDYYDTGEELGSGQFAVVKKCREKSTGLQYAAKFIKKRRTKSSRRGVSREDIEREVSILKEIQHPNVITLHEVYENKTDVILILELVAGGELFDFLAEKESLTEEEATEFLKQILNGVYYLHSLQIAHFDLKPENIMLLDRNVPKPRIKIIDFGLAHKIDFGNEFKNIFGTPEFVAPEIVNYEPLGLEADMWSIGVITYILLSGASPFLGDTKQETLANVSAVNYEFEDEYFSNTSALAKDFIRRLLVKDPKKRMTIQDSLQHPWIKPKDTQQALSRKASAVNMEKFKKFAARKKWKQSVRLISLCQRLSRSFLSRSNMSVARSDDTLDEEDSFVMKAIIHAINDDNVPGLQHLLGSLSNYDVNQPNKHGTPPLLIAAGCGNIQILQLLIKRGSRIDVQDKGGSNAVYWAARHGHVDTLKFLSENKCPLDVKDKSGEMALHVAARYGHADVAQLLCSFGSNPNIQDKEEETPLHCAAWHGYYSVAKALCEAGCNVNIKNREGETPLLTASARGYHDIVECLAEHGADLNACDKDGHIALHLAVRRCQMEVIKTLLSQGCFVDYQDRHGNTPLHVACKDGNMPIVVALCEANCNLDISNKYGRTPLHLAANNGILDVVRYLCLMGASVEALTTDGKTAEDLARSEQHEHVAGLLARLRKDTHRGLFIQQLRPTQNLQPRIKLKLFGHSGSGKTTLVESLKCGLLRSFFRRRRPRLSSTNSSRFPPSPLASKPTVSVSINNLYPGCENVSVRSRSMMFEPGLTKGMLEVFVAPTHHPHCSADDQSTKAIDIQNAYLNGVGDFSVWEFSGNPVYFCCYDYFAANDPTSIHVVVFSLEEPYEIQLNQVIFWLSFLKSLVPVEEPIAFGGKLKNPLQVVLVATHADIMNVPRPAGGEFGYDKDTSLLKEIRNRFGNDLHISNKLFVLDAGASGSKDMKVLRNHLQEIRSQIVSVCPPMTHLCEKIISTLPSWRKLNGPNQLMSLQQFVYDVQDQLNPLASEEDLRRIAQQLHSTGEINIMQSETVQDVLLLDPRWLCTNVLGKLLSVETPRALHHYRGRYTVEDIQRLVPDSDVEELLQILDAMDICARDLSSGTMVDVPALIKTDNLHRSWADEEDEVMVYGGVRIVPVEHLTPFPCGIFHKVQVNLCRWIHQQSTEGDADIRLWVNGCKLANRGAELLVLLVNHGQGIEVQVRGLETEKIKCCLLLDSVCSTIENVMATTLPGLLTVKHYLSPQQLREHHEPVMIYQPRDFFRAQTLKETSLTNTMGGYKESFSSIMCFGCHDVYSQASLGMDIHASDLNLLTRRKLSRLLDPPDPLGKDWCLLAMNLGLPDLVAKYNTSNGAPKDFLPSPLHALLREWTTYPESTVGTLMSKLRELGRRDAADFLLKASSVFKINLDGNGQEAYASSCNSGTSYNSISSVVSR

Structure (SMILES) | residual activity [1] | residual activity [2] | residual activity [3] | residual activity [4] | residual activity [5] | residual activity [6] | residual activity [7] | residual activity [8] | residual activity [9] | residual activity [10] | residual activity [11] | residual activity [12] | residual activity [13] | residual activity [14] | residual activity [15] | residual activity [16] | residual activity [17] | residual activity [18]
CC(=O)c1ccc(N2CCOCC2)cc1O | 89% | 100% | 75% | 74% | 112% | 97% | 112% | 130% | 108% | 92% | 94% | 110% | 102% | 107% | – | – | – | –
O=Nc1c(-c2c(O)[nH]c3ccccc23)[nH]c2ccccc12 | 67% | 73% | 119% | 74% | 94% | 87% | 109% | 83% | 79% | 20% | 55% | 61% | 61% | 58% | 23% | 6% | 4% | 16%
